Source: the supplement of paper PMC3342239
Where a name gives a salt, the structure may show the parent alone.

test system: Saccharomyces cerevisiae; assay: fraction of cells in G1 phase (DNA content, flow cytometry); higher = more cells with unreplicated DNA (G1 delay); details: temperature: 30 C; YPD; JTY2953 pdr5 snq2 (sensitized); drug added to: cultures diluted from stationary phase; 6-7 h
Experimental: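 S. cerevisiae cultures in YPD at 30°C were treated with each drug of the Enzo FDA-approved library at 20 µg/ml (final µM given per drug). Cells were fixed after 6–7 h (S1) or 6 h (S2), or after 4.33 h for BY4741 (S3), then stained with SYTOX Green. %G1 is the Dean-Jett-Fox G1 peak area divided by the G1+G2/M peak areas, written as a fraction and averaged over at least two independent experiments. DMSO reference: mean ~0.49; >0.60 is called High G1 and <0.3876 Low G1. Scale: lower means mitotic delay.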

Compound | fraction of cells in G1 phase
COc1cccc(C2(O)CCCCC2CN(C)C)c1 (stereo unspecified) [Tramadol HCl] (75.935 µM) | 0.492
C[C@@H]1CN([C@H]2CC[C@](C#N)(c3ccc(F)cc3)CC2)CC[C@]1(C(=O)O)c1ccccc1 [Levocabastine HCl] (47.5588 µM) | 0.468
O=C1C[C@@H]2OCC=C3CN4CC[C@]56c7ccccc7N1[C@H]5[C@H]2[C@H]3C[C@H]46 [Strychnine HCl] (59.8047 µM) | 0.497
O=C1CCCN1CC#CCN1CCCC1 [Oxotremorine sesquifumarate] (96.9509 µM) | 0.542
CC(C)CC(N(C)C)C1(c2ccc(Cl)cc2)CCC1 (stereo unspecified) [Sibutramine HCl] (71.4652 µM) | 0.516
C=CCN1CC[C@]23c4c5ccc(O)c4O[C@H]2C(=O)CC[C@@]3(O)[C@H]1C5 [Naloxone HCl] (61.0904 µM) | 0.488
